Over roughly 8,300 sequences, “log2 fold change of degron read counts, EGFP-low vs EGFP+ sorted cells (limma voom), compound-induced degradation” has its median near -1.1; the highest 2% begin near 3.2. Many of the other results were omitted from the sample, so the highest values are more common in it than they were.
T1: CRBN, Q96SW2
T1 chain: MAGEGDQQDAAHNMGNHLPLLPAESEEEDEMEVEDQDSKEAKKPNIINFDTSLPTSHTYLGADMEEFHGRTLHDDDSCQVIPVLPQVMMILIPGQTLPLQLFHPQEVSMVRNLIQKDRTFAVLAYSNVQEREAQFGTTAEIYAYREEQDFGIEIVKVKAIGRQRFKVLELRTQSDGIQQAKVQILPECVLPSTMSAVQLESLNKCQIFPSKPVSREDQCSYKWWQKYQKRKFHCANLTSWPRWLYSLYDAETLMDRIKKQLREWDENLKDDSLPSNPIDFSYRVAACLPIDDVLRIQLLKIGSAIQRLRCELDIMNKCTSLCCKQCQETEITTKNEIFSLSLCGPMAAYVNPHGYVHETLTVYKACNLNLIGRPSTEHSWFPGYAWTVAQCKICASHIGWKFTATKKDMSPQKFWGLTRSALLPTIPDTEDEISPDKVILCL


Molecular target: T1, CRBN, Q96SW2
Assay: log2 fold change of degron read counts, EGFP-low vs EGFP+ sorted cells (limma voom), compound-induced degradation; higher = more compound-induced degradation of the degron-EGFP fusion; degrons are variants of IKZF1/3 zinc finger 2; compound dose not given here
Settings: Jurkat, 18 h
[1] = compound: compound 19 (5-tert-butyl-thalidomide)
[2] = compound: compound 22 (5-morpholino-thalidomide)
[3] = compound: compound 33 (diphenyl IMiD analogue)
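Note: pooled lentiviral library of zinc finger degron-EGFP fusions in mCherry-positive Jurkat cells, FACS-sorted after compound exposure, with degron abundance counted by next-generation sequencing.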

Row | Sequence | log2 fold change of degron read counts [1] | log2 fold change of degron read counts [2] | log2 fold change of degron read counts [3] | log2 fold change of degron read counts (compound: thalidomide)
1 | FDCPVCGAEFTQKGNLLRHIKL [46F_47D_49P_50V_52G_53A_54E_55F_67L_, Q9UKT9] | -0.42 | -1.74 | 0.6 | 0.131
2 | FSCDVCGAAFTQKGNLLRHIKL [46F_47S_49D_50V_52G_53A_54A_55F_67L_, Q9UKT9] | 1.56 | 1.45 | 1.14 | -0.292
3 | LICEICGFTCTQKGNLLRHIKL [46L_47I_49E_50I_52G_53F_54T_55C_67L_, Q9UKT9] | 0.795 | 2.24 | 2.34 | 3.13
4 | FQCEICGADFTQKGNLLRHIKL [46F_47Q_49E_50I_52G_53A_54D_55F_67L_, Q9UKT9] | -0.47 | 0.00637 | 1.29 | 3
5 | FGCEICGAPFTQKGNLLRHIKL [46F_47G_49E_50I_52G_53A_54P_55F_67L_, Q9UKT9] | 1.88 | 0.802 | -0.557 | -0.51
6 | FNCEQCGAPFTQKGNLLRHIKL [46F_47N_49E_50Q_52G_53A_54P_55F_67L_, Q9UKT9] | -1.19 | -2 | -2.69 | -2.17
7 | FQCEICGRPFTQKGNLLRHIKL [46F_47Q_49E_50I_52G_53R_54P_55F_67L_, Q9UKT9] | -0.793 | -0.383 | -1.07 | 1.31
8 | FWCEICGAPFTQKGNLLRHIKL [46F_47W_49E_50I_52G_53A_54P_55F_67L_, Q9UKT9] | 3.82 | 3.42 | 2.64 | 1.23
9 | FQCEICGAPFTQKGNLLRHIKL [46F_47Q_49E_50I_52G_53A_54P_55F_67L_, Q9UKT9] | 3.69 | 3.61 | 2.03 | 3.72
10 | FWCEICGADFTQKGNLLRHIKL [46F_47W_49E_50I_52G_53A_54D_55F_67L_, Q9UKT9] | 0.346 | 0.98 | -0.492 | -1.5
11 | FICEICGAPFTQKGNLLRHIKL [46F_47I_49E_50I_52G_53A_54P_55F_67L_, Q9UKT9] | 2.83 | 3.53 | 2.76 | 3.43
12 | FNCEICGADFTQKGNLLRHIKL [46F_47N_49E_50I_52G_53A_54D_55F_67L_, Q9UKT9] | -1.15 | -2.31 | -1.14 | -1.4
13 | FICEICGADFTQKGNLLRHIKL [46F_47I_49E_50I_52G_53A_54D_55F_67L_, Q9UKT9] | -2.33 | -0.887 | -0.381 | 0.298
14 | FNCEICGAPFTQKGNLLRHIKL [46F_47N_49E_50I_52G_53A_54P_55F_67L_, Q9UKT9] | 3.39 | 2.54 | 0.567 | 1.58
15 | FWCEICGRPFTQKGNLLRHIKL [46F_47W_49E_50I_52G_53R_54P_55F_67L_, Q9UKT9] | 1.92 | 0.403 | 0.52 | -0.912

— the supplement of paper PMC12645437, “Orthogonal IMiD-Degron Pairs Induce Selective Protein Degradation in Cells” (ACS Chemical Biology, 2025)
